This experiment can be described thus: chemical genetic growth profiling, strain panel (AID 1159580).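 Also: tested at 20 µM; growth read once vehicle control cultures reached saturation at 30 °C; 1 = growth at the plate median or of vehicle wells; lower values mean less growth of the strain.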 As to conditions: S. cerevisiae deletion strains, growth OD.

The campaign covered roughly 5,500 compounds. About 2,000 (36%) were called active. Roughly 18% stayed inconclusive and do not appear here. The list shows a part of the results. A number with no mark means an inactive call. Rule as the data show it: active = normalized growth mostly below about 0.91 (no sharp cut-off); inconclusive = no clear call, values can overlap the other calls; inactive = mostly above about 0.92.

As for `COc1ccc2c(c1OC)C(=O)O[C@H]2[C@@H]1c2cc3c(cc2CCN1C)OCO3`, the normalized growth (locus YAL013W, strain DEP1, active compounds read low) was 1.01; the normalized growth (locus YAL040C, strain CLN3, active compounds read low) was 0.973; the normalized growth (locus YCL061C, strain MRC1 (second series), active compounds read low) was 1.01; the normalized growth (locus YDR363W, strain ESC2, active compounds read low) was 1.02; the normalized growth (locus YER002W, strain NOP16, active compounds read low) was 1.03; the normalized growth (locus YGR078C, strain PAC10, active compounds read low) was 0.428 (active). Also, the normalized growth (locus YMR263W, strain SAP30, active compounds read low) was 1; the normalized growth (locus YNL197C, strain WHI3, active compounds read low) is 1.01; the normalized growth (locus YNL224C, strain SQS1, active compounds read low) is 0.996; the normalized growth (locus YNL322C, strain KRE1, active compounds read low) was 1.02; the normalized growth (locus YOR083W, strain WHI5 (second series), active compounds read low) was 1.07; the normalized growth (locus YPL055C, strain LGE1, active compounds read low) was 1.01.
